Where “and” joins values, the source holds several entries; their conditions need not be identical. Equal entries are not always repeated. The campaign covered roughly 5,500 compounds. About 2,000 (36%) were called active. Inconclusive results (about 18%) are left out. Rule as the data show it: active = normalized growth mostly below about 0.91 (no sharp cut-off); inconclusive = no clear call, values can overlap the other calls; inactive = mostly above about 0.92. The list shows a part of the results.
Assay: chemical genetic growth profiling, strain panel (AID 1159580);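 also: tested at 20 µM; growth read once vehicle control cultures reached saturation at 30 °C; 1 = growth at the plate median or of vehicle wells; lower values mean less growth of the strain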
Conditions: S. cerevisiae deletion strains, growth OD

Measured: normalized growth

C[C@H]1[C@H]2CCC3C4CC=C5C[C@@H](N(C)C)CC[C@]5(C)C4CC[C@@]32CN1C (stereo partly specified)
active: locus YDR392W, strain spt3, hits give low values 0.551
inactive: locus YAL013W, strain DEP1, hits give low values 0.994 | locus YAL021C, strain ccr4, hits give low values 1.01 | locus YAL026C, strain drs2, hits give low values 0.997 | locus YAL030W, strain snc1, hits give low values 0.996 | locus YBL061C, strain skt5, hits give low values 0.995 | locus YBR009C, strain hhf1, hits give low values 0.95 | locus YBR021W, strain FUR4, hits give low values 1 | locus YBR023C, strain chs3, hits give low values 0.994 | locus YBR171W, strain sec66, hits give low values 0.983 | locus YBR229C, strain ROT2, hits give low values 0.956 | locus YBR231C, strain swc5, hits give low values 0.972 | locus YBR279W, strain paf1, hits give low values 0.994 | locus YCL011C, strain gbp2, hits give low values 0.988 | locus YCL016C, strain dcc1, hits give low values 0.986 | locus YCL029C, strain bik1, hits give low values 0.988 | locus YCL061C, strain MRC1, hits give low values 0.994 | locus YCL069W, strain vba3, hits give low values 1 | locus YCR088W, strain abp1, hits give low values 0.996 | locus YDL005C, strain med2, hits give low values 0.992 | locus YDL035C, strain GPR1, hits give low values 0.949 | locus YDL040C, strain nat1, hits give low values 0.974 | locus YDL074C, strain BRE1, hits give low values 1.01 | locus YDL101C, strain DUN1, hits give low values 0.989 | locus YDL134C, strain PPH21, hits give low values 0.958 | locus YDL185W, strain tfp1, hits give low values 0.999 | locus YDL192W, strain arf1, hits give low values 0.984 | locus YDR001C, strain nth1, hits give low values 0.993 | locus YDR069C, strain doa4, hits give low values 0.976 | locus YDR101C, strain arx1, hits give low values 1.04 | locus YDR137W, strain rgp1, hits give low values 0.994 | locus YDR150W, strain NUM1, hits give low values 0.981 | locus YDR159W, strain sac3, hits give low values 0.941 | locus YDR162C, strain NBP2, hits give low values 0.989 | locus YDR195W, strain ref2 0.945 | locus YDR297W, strain sur2, hits give low values 1 | locus YDR318W, strain mcm21, hits give low values 0.957 | locus YDR334W, strain swr1, hits give low values 0.996 | locus YDR335W, strain msn5, hits give low values 0.992 | locus YDR388W, hits give low values 0.984 | locus YDR502C, strain sam2, hits give low values 0.977 | locus YEL003W, strain gim4, hits give low values 0.994 | locus YEL037C, strain rad23, hits give low values 0.999 | locus YEL061C, strain CIN8 (second series), hits give low values 0.992 | locus YEL061C, strain CIN8, hits give low values 0.991 | locus YER015W, strain faa2, hits give low values 0.986 | locus YER016W, strain bim1, hits give low values 0.988 | locus YER110C, hits give low values 0.99 | locus YER111C, strain swi4, hits give low values 0.992 | locus YER155C, strain BEM2 (second series), hits give low values 0.867 | locus YER155C, strain BEM2, hits give low values 0.999 | locus YER167W, strain BCK2, hits give low values 0.999 | locus YFR010W, strain ubp6, hits give low values 0.997 | locus YGL078C, strain dbp3, hits give low values 0.996 | locus YGL086W, strain mad1, hits give low values 1.02 | locus YGL167C, strain pmr1, hits give low values 0.981 | locus YGL173C, strain kem1, hits give low values 0.99 | locus YGL227W, strain vid30, hits give low values 0.985 | locus YGL240W, strain doc1, hits give low values 0.967 | locus YGL248W, strain PDE1, hits give low values 0.965 | locus YGL253W, strain hxk2, hits give low values 0.974 | locus YGR078C, strain PAC10, hits give low values 0.981 | locus YGR135W, strain pre9, hits give low values 0.968 | locus YGR252W, strain gcn5, hits give low values 0.939 | locus YHR013C, strain ard1, hits give low values 0.918 | locus YHR027C, strain rpn1, hits give low values 0.997 | locus YHR030C, strain SLT2, hits give low values 1 and 1.01 | locus YHR079C, strain IRE1 (second series), hits give low values 0.996 | locus YHR079C, strain IRE1, hits give low values 1.01 | locus YHR094C, strain hxt1, hits give low values 0.975 | locus YHR129C, strain ARP1, hits give low values 0.994 | locus YHR142W, strain chs7, hits give low values 0.99 | locus YHR200W, strain rpn10, hits give low values 0.986 | locus YIL066C, strain RNR3, hits give low values 0.986 | locus YIL073C, strain SPO22, hits give low values 0.957 | locus YIL125W, strain kgd1, hits give low values 0.995 | locus YIR030C, strain dcg1, hits give low values 0.999 | locus YJL092W, strain hpr5, hits give low values 0.992 | locus YJL095W, strain BCK1 (second series), hits give low values 0.991 | locus YJL095W, strain BCK1, hits give low values 0.963 and 0.999 | locus YJL115W, strain asf1, hits give low values 1 | locus YJL129C, strain trk1, hits give low values 0.99 | locus YJL134W, strain LCB3, hits give low values 0.993 | locus YJL154C, strain vps35, hits give low values 1 | locus YJL164C, strain tpk1, hits give low values 0.996 | locus YJL166W, strain qcr8, hits give low values 0.986 | locus YJL168C, strain set2, hits give low values 0.993 | locus YJL187C, strain SWE1 (second series), hits give low values 0.98 | locus YJL187C, strain SWE1, hits give low values 0.994 | locus YJR043C, strain POL32, hits give low values 0.993 | locus YJR066W, strain TOR1, hits give low values 0.958

Reference: PubChem BioAssay AID1159580 (chemical genetic matrix, 2015)
